Experimental data taken from PubChem BioAssay (NCATS).
Inconclusive results are not listed. Activity calls are given as the source filed them. Calls come from the whole dose curve; as a rule, active = well fitted curve in the direction sought with a large enough effect; inconclusive = small, poorly fitted or top-dose-only effect, or another doubt; inactive = no such curve, though single readings can be large; an effect the other way counts as inactive or inconclusive.

Experiments:
[1] = Cellular Toxicity (caspase-3) Mesangial (AID 660); details: mesangial cells, normalized: DMSO 0%, 100 µM tamoxifen 100%; at 91.7 µM (top of the series);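 note: combined caspase 3 and 7 activity read by Caspase-Glo luminescence; cells exposed to compound for 16 h before the caspase read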
Summary of the method: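 AC50 values come from Hill-equation fits of caspase 3/7 activation, measured as Caspase-Glo luminescence in human glomerular mesangial cells exposed to compound for 16 h at 37 °C; 100% set by 100 uM tamoxifen.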

[2] = Cellular Toxicity (caspase-3) SK-N-SH (AID 661);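 note: 0% = DMSO basal and 100% = 10 µM staurosporine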
Summary of the method: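 Apoptosis readout in SK-N-SH neuroblastoma: Caspase-Glo 3/7 luminescence following 16 hr treatment in complete culture medium. Normalization used DMSO and 10 uM staurosporine controls.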

[3] = Cellular Toxicity (caspase-3) H-4-II-E (AID 663); details: H-4-II-E rat hepatoma, scaled: DMSO 0%, 100 µM tamoxifen 100%; at 92.2 µM (top of the series)
Summary of the method: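 H-4-II-E rat hepatoma, 1500 cells/well, 5 hr settle at 37 °C; compound 16 hr, 37 °C, complete medium; Caspase-Glo 3/7, 20 min RT; luminescence. DMSO = 0%, 100 uM tamoxifen = 100%; Hill-equation AC50.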

[4] = Cellular Toxicity (caspase-3) Hek293 (AID 664); details: HEK293 caspase-3 activation, DMSO = 0%, 100 µM tamoxifen = 100%; at 92.2 µM (top of the series);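 note: cells exposed to compound for 16 h at 37 °C before readout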
Summary of the method: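 Apoptosis readout: Caspase-Glo 3/7 signal in human HEK293 cells following 16-hour compound incubation. Responses scaled between DMSO baseline and 100 uM tamoxifen.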

[5] = Cellular Toxicity (caspase-3) N2a (AID 665);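 note: compound exposure lasted 16 h at 37 °C before readout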
Summary of the method: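 Concentration-response qHTS: compound-induced caspase-3/7 luminescence in N2a cells (16 h, 37 °C), relative to DMSO and 10 uM staurosporine controls; AC50 obtained using the standard Hill equation.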

[6] = Cellular Toxicity (caspase-3) NIH 3T3 (AID 666);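 note: 0% = DMSO basal and 100% = 100 µM tamoxifen stimulation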
Summary of the method: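 Activity: caspase-3/7 induction, NIH 3T3 cells, 16 hr treatment at 37°C, luminescent Caspase-Glo detection; AC50 via Hill equation.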

[7] = Cellular Toxicity (caspase-3) Renal Proximal Tubule (AID 667); details: Potency: caspase-3 activation;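 note: cells exposed to compound for 16 hours at 37 °C before detection; 0% = DMSO basal and 100% = 10 µM staurosporine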
Summary of the method: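 Luminescent caspase 3/7 signal from peptide-aminoluciferin cleavage measures apoptosis in freshly isolated rat kidney proximal tubule cells after 16 h compound exposure. Concentration-response data are normalized to DMSO and 10 uM staurosporine, and AC50 values come from Hill equation fits.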

[8] = target: Cytochrome P450 3A4 (Homo sapiens) (UniProt P08684); test: qHTS Assay for Inhibitors and Substrates of Cytochrome P450 3A4 (AID 884); note: % is set by controls: 0 for no effect and ±100 for the full control effect; nearly all actives have a fitted effect of over 50% in size
Cytochrome P450 3A4 (Homo sapiens), sequence (P08684 whole entry, looked up): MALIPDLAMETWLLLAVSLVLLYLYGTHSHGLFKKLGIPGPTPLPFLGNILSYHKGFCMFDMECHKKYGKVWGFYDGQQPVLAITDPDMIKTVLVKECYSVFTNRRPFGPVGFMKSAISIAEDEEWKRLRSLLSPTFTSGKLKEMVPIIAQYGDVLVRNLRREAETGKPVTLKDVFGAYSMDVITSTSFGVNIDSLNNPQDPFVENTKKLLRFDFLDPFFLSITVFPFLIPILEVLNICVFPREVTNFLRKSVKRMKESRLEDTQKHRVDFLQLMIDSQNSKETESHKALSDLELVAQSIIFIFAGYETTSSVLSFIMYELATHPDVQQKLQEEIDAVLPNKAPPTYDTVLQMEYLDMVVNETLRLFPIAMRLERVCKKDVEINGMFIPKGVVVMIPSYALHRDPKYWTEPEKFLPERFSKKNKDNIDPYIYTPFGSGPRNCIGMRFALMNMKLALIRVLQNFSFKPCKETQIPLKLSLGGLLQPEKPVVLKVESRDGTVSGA
Summary of the method: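 Luminescent readout of luciferin produced by CYP3A4 (20 nM) dealkylation of Luciferin-PPXE, 25 uM (its KM). NADPH-driven reaction ran 60 min at RT after 10 min compound preincubation; data scaled to 57 uM ketoconazole as 100% inhibition.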

[9] = Cell Viability - LYMP2-001 (AID 921);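 note: 0% = DMSO only and full inhibition = tetraoctylammonium bromide control wells; nearly all actives have a fitted effect of over 70% in size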
Summary of the method: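 CellTiter-Glo luminescence (intracellular ATP) after 24 hr compound exposure at 37 C, 2500 lymphoblastoid cells/well in complete medium. AC50 fitted with standard Hill equation; tetraoctylammonium bromide positive control.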

[10] = MultiTox-Fluor Cytotoxicity Assay - LYMP1-001 - Dead Cells (AID 946);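 note: 0% = DMSO and 100% = tetraoctylammonium bromide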
Summary of the method: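 In this qHTS, 15 uM tetraoctylammonium bromide defined 100% and DMSO defined basal activity. Lymphoblastoid cells (LYMP1-001, 2500 per well) received compound for 16 hr at 37 C before a fluorogenic dead-cell substrate readout at 485/520 nm.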

[11] = Cell Viability - LYMP1-002 - Assay at 16 hr (AID 948);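 note: 0% = DMSO alone and full effect = 92 µM tetraoctylammonium bromide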
Summary of the method: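 LYMP1-002 human lymphoblastoid cells, 2500/well; 5 hr 37 C; cpd 16 hr 37 C; CellTiter-Glo 30 min RT; luminescence (ATP). Concentration-response, Hill-fit AC50. Pos ctrl tetraoctylammonium bromide.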

[12] = MultiTox-Fluor Cytotoxicity Assay - LYMP1-002 - Live Cells (AID 955); note: % is set by controls: 0 for no effect and ±100 for the full control effect
Summary of the method: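 In this qHTS viability format, lymphoblastoid cells (LYMP1-002, human) received compound for 16 hr at 37 C. Fluorogenic GF-AFC cleavage by viable cells was detected at 405/510 nm after 1 h at room temperature.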

[13] = MultiTox-Fluor Cytotoxicity Assay - LYMP1-002 - Dead Cells (AID 960);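 note: 0% = DMSO and 100% = tetraoctylammonium bromide; nearly all actives have a fitted effect of over 60% in size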
Summary of the method: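 Concentration-dependent increases in membrane-leaked protease activity are quantified in LYMP1-002 cells after 16 hr treatment; values are normalized against DMSO and tetraoctylammonium bromide (15 uM) controls and AC50 derived by Hill modeling.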

[14] = MultiTox-Fluor Cytotoxicity Assay - LYMP1-003 - Dead Cells (AID 961);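 note: 0% = DMSO and 100% = tetraoctylammonium bromide; nearly all actives have a fitted effect of over 70% in size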
Summary of the method: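 Acute toxicity is scored as increased dead-cell protease activity in human lymphoblastoid LYMP1-003 cells after 16 h compound exposure in complete culture medium. Activity is normalized to DMSO basal and 15 uM tetraoctylammonium bromide as full response.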

[15] = MultiTox-Fluor Cytotoxicity Assay - LYMP1-003 - Live Cells (AID 962);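 note: 0% = DMSO only and full loss = 92 µM tetraoctylammonium bromide; cytotoxic hits lower the live-cell protease signal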
Summary of the method: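 Human lymphoblastoid line LYMP1-003 in complete culture medium, treated 16 hr with titrated compounds. Viable cells quantified via cell-permeant GF-AFC substrate fluorescence; AC50 derived by Hill fitting.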

[16] = Cell Viability - LYMP1-003 - Assay at 24 hr (AID 963);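 note: plate controls were DMSO only for no effect and tetraoctylammonium bromide positive control for full effect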
Summary of the method: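 The lymphoblastoid line was treated with titrated compounds for 24 hours, and viable cell number estimated from luciferase-based ATP luminescence.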

[17] = Cell Viability - LYMP1-003 - Assay at 40 hr (AID 964); note: % is set by controls: 0 for no effect and ±100 for the full control effect; nearly all actives have a fitted effect of over 60% in size
Summary of the method: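 Acute toxicity is scored as a concentration-dependent loss of intracellular ATP in LYMP1-003 cells (2500/well, complete medium) after 40 hr at 37 C, measured by CellTiter-Glo luminescence; AC50 values derive from standard Hill modelling.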

[18] = Cell Viability - LYMP2-003 (AID 965);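 note: cells exposed to compounds for 24 h before reading; 0% = DMSO only and full effect = 92 µM tetraoctylammonium bromide; nearly all actives have a fitted effect of over 50% in size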
Summary of the method: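 CellTiter-Glo luminescence (cellular ATP) after 24 h compound exposure at 37 C in complete medium; 2500 cells/well, 5 h settling beforehand. Concentration-response fitted to standard Hill equation for AC50. Tetraoctylammonium bromide served as positive control.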

[19] = Cell Viability - LYMP2-004 (AID 966);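 note: plate controls were DMSO only for no effect and tetraoctylammonium bromide control for full effect; nearly all actives have a fitted effect of over 65% in size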
Summary of the method: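 Viable-cell number estimated from ATP luminescence (CellTiter-Glo) in 2500 human lymphoblastoid cells/well after 24 hr at 37 C with compound. AC50 fitted to the standard Hill equation.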

[20] = MultiTox-Fluor Cytotoxicity Assay - LYMP1-001 - Live Cells (AID 947);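 note: 0% = DMSO only and full inhibition = tetraoctylammonium bromide control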

NC(=O)c1ccccc1[N+](=O)[O-]
inactive: caspase-3 activation [1] -0.625% | outcome [2] | caspase-3 activation [3] 0.0974% | caspase-3 activation [4] 0.369% | outcome [5] | outcome [6] | Potency [7] | Potency [8] | Potency [9] | outcome [10] | outcome [11] | outcome [12] | outcome [13] | Potency [14] | Potency [15] | Potency [16] | Potency [17] | Potency [18] | Potency [19]

NC(=S)NNC(N)=S
inactive: caspase-3 activation [1] -0.792% | outcome [2] | caspase-3 activation [3] 0.228% | caspase-3 activation [4] 1.03% | outcome [5] | outcome [6] | Potency [7] | Potency [8] | Potency [9] | outcome [10] | outcome [11] | outcome [12] | outcome [13] | Potency [14] | Potency [15] | Potency [16] | Potency [17] | Potency [18] | Potency [19]

C/C(C=O)=C/c1ccccc1
inactive: caspase-3 activation [1] -0.174% | outcome [2] | caspase-3 activation [3] -1.36% | caspase-3 activation [4] 0.188% | outcome [5] | outcome [6] | Potency [7] | Potency [8] | outcome [10] | outcome [20] | outcome [11] | outcome [12] | outcome [13] | Potency [14] | Potency [15] | Potency [16] | Potency [17] | Potency [18]

CCC=O
inactive: caspase-3 activation [1] -0.374% | outcome [2] | caspase-3 activation [3] 0.94% | caspase-3 activation [4] 1.43% | outcome [5] | outcome [6] | Potency [7] | Potency [8] | outcome [10] | outcome [20] | outcome [11] | outcome [12] | outcome [13] | Potency [14] | Potency [15] | Potency [16] | Potency [17] | Potency [18] | Potency [19]

CC(=O)OC(C)=O
inactive: caspase-3 activation [1] 0.184% | outcome [2] | caspase-3 activation [3] -0.382% | caspase-3 activation [4] -0.384% | outcome [5] | outcome [6] | Potency [7] | Potency [8] | Potency [9] | outcome [10] | outcome [11] | outcome [12] | outcome [13] | Potency [14] | Potency [15] | Potency [16] | Potency [17] | Potency [18] | Potency [19]

Cc1ccccc1C=O
inactive: caspase-3 activation [1] -0.421% | outcome [2] | caspase-3 activation [3] 0.931% | caspase-3 activation [4] 1.08% | outcome [5] | outcome [6] | Potency [7] | Potency [8] | Potency [9] | outcome [10] | outcome [11] | outcome [12] | outcome [13] | Potency [14] | Potency [15] | Potency [16] | Potency [17] | Potency [19]

OCCO
inactive: caspase-3 activation [1] -0.444% | outcome [2] | caspase-3 activation [3] -0.0515% | caspase-3 activation [4] 0.819% | outcome [5] | outcome [6] | Potency [7] | Potency [8] | Potency [9] | outcome [10] | outcome [11] | outcome [12] | outcome [13] | Potency [14] | Potency [15] | Potency [16] | Potency [17] | Potency [18] | Potency [19]

O=[N+]([O-])c1ccc(CCO)cc1
inactive: caspase-3 activation [1] -1.2% | outcome [2] | caspase-3 activation [3] 0.267% | caspase-3 activation [4] -3.11% | outcome [5] | outcome [6] | Potency [7] | Potency [8] | outcome [10] | outcome [20] | outcome [11] | outcome [12] | outcome [13] | Potency [14] | Potency [15] | Potency [16] | Potency [17] | Potency [18] | Potency [19]

CC(C)(C)OCC1CO1 (stereo not drawn)
inactive: caspase-3 activation [1] 0.391% | outcome [2] | caspase-3 activation [3] 0.741% | caspase-3 activation [4] 2.04% | outcome [5] | outcome [6] | Potency [7] | Potency [8] | outcome [10] | outcome [20] | outcome [11] | outcome [12] | outcome [13] | Potency [14] | Potency [15] | Potency [16] | Potency [17] | Potency [18] | Potency [19]

C=CCn1c(=O)n(CC=C)c(=O)n(CC=C)c1=O
inactive: caspase-3 activation [1] -1.07% | outcome [2] | caspase-3 activation [3] 0.22% | caspase-3 activation [4] -1.6% | outcome [5] | outcome [6] | Potency [7] | Potency [9] | outcome [10] | outcome [20] | outcome [11] | outcome [12] | outcome [13] | Potency [14] | Potency [15] | Potency [16] | Potency [17] | Potency [18] | Potency [19]

CC(C)CO
inactive: caspase-3 activation [1] 0.186% | outcome [2] | caspase-3 activation [3] -0.412% | caspase-3 activation [4] -2.74% | outcome [5] | outcome [6] | Potency [7] | Potency [9] | outcome [10] | outcome [20] | outcome [11] | outcome [12] | outcome [13] | Potency [14] | Potency [15] | Potency [16] | Potency [17] | Potency [18]

CCCC(Cl)CCCC(Cl)CCC(Cl)CCC(Cl)CCC(Cl)CCCC(Cl)CCC (stereo not drawn)
inactive: caspase-3 activation [1] 1.24% | outcome [2] | caspase-3 activation [3] 0.272% | caspase-3 activation [4] -1.03% | outcome [5] | outcome [6] | Potency [7] | Potency [9] | outcome [10] | outcome [20] | outcome [11] | outcome [12] | outcome [13] | Potency [14] | Potency [15] | Potency [16] | Potency [17] | Potency [18] | Potency [19]

Nc1ccccc1S(=O)(=O)O
inactive: caspase-3 activation [1] -0.218% | outcome [2] | caspase-3 activation [3] -0.112% | caspase-3 activation [4] 1.83% | outcome [5] | outcome [6] | Potency [7] | Potency [9] | outcome [10] | outcome [20] | outcome [11] | outcome [12] | outcome [13] | Potency [14] | Potency [15] | Potency [16] | Potency [17] | Potency [18] | Potency [19]

CC(=O)c1ccccn1
inactive: caspase-3 activation [1] 0.864% | outcome [2] | caspase-3 activation [3] 1.68% | caspase-3 activation [4] 0.0845% | outcome [5] | outcome [6] | Potency [7] | Potency [9] | outcome [10] | outcome [20] | outcome [11] | outcome [12] | outcome [13] | Potency [14] | Potency [15] | Potency [16] | Potency [17] | Potency [18] | Potency [19]
